Values joined by “and” are separate entries in the source; they are usually repeats but may differ in a detail not shown here. Identical values can stand only once. Results filed as inconclusive are left out. Some structures have more than one record in an assay (separate samples or runs), and their calls can disagree. Active and inactive are the calls of the source. How the source made its calls, unless noted: active means hit-call score of the fitted dose curve at least 0.9, where 1 is the maximum; inactive means score below 0.9.
How the values were obtained:
[1] = ATG_TAL_CIS: Attagene CIS-FACTORIAL HepG2 Assay for human TAL Basal Promoter (AID 2282966); settings: HepG2 Attagene cis-factorial TAL promoter reporter; actives raise or lower the signal;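 further: background control endpoint measuring basal TAL promoter reporter mRNA not a specific factor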
Summary of the method: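 Fluorescence of labelled reporter cDNA fragments, resolved by capillary electrophoresis, gave the readout. Human HepG2 liver cells carried transiently transfected cis-element reporter units and were treated for 24 hours; activity was fitted bidirectionally against DMSO.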

[2] = ATG_TGFb_CIS: Attagene CIS-FACTORIAL HepG2 Assay for human Transforming Growth Factor (TGF) (AID 2282967); settings: HepG2 Attagene CIS TGFb reporter, mRNA transcription; actives raise or lower the signal
Summary of the method: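 After a 24-hour incubation with compound, transfected HepG2 cells were lysed for RNA; reporter cDNA was amplified, fluorescently end-labeled and separated by CE. DMSO served as baseline for bidirectional fits.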

[3] = ATG_VDRE_CIS: Attagene CIS-FACTORIAL HepG2 Assay for human Vitamin D Receptor Element (VDRE) (AID 2282968); settings: HepG2 VDRE cis-reporter transcription, actives raise or lower the signal
Summary of the method: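 HepG2 cells transiently transfected with cis-element reporter units, dosed 24 h; reporter mRNA measured by RT-PCR, 6-FAM labeling, HpaI digestion and capillary electrophoresis. Activity fitted bidirectionally against DMSO baseline.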

[4] = biological target: Nuclear receptor subfamily 1 group I member 3 (Homo sapiens) (UniProt Q14994); assay: ATG_CAR_TRANS: Attagene TRANS-FACTORIAL HepG2 Assay for human Constitutive Androstane Receptor (CAR) (AID 2282969; active means hit-call score of the fitted dose curve at least 0.9, where 1 is the maximum;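 further: activators raise reporter mRNA above DMSO so AC50 marks induction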); settings: HepG2 Attagene TRANS-FACTORIAL CAR reporter
Summary of the method: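 HepG2 cells transiently transfected with multiplexed GAL4-UAS reporter units expressing chimeric NR-Gal4 proteins; compound exposure 24 h. Reporter mRNA measured by RT-PCR, 6-FAM labelling, HpaI digestion and capillary electrophoresis; gain-of-signal fitted against DMSO baseline.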

[5] = biological target: X-box-binding protein 1 (Homo sapiens) (UniProt P17861); assay: ATG_Xbp1_CIS: Attagene CIS-FACTORIAL HepG2 Assay for human X-box Binding Protein 1 (XBP1) (AID 2282972); settings: HepG2 XBP1 cis-element reporter, Attagene multiplex; actives raise or lower the signal
Summary of the method: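 HepG2, transient MRTU transfection (cis-promoter driven), 24 h compound exposure. Total RNA → oligo(dT) RT → PCR → 6-FAM labeling → HpaI cut → CE. Bidirectional fit vs DMSO.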

[6] = biological target: Estrogen-related receptor gamma (Homo sapiens) (UniProt P62508); assay: ATG_ERRg_TRANS: Attagene TRANS-FACTORIAL HepG2 Assay for human Estrogen-Related Receptor gamma (ERRg) (AID 2282977; active means hit-call score of the fitted dose curve at least 0.9, where 1 is the maximum;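 further: hits increase reporter signal over DMSO so potencies reflect activators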); settings: HepG2 Attagene TRANS reporter, ERRg transactivation
Summary of the method: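 HepG2 cells transiently transfected with multiplexed GAL4-UAS reporter units and chimeric NR-Gal4 constructs were exposed to test chemicals for 24 h. Reporter mRNA was measured by RT-PCR, 6-FAM primer extension, HpaI digestion and capillary electrophoresis; gain-of-signal versus DMSO.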

[7] = ATG_M_06_TRANS: Attagene TRANS-FACTORIAL HepG2 Assay for M06 Transcription Factor (Internal Marker) (AID 2282983; active means hit-call score of the fitted dose curve at least 0.9, where 1 is the maximum;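 further: reporter transcript level by RT-PCR then capillary electrophoresis fluorescence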); settings: HepG2 Attagene TRANS M06 internal marker reporter
Summary of the method: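 Transfect HepG2 with MRTUs → dose compounds 24 h → isolate RNA, oligo(dT) RT → PCR with reporter primers → 6-FAM primer extension → HpaI digest → CE fragment analysis. Positive direction vs DMSO.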

[8] = ATG_M_32_TRANS: Attagene TRANS-FACTORIAL HepG2 Assay for M32 Transcription Factor (Internal Marker) (AID 2282984; active means hit-call score of the fitted dose curve at least 0.9, where 1 is the maximum;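 further: transcript level of a background control reporter unit measured by RT-PCR and capillary electrophoresis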); settings: HepG2 Attagene TRANS M32 internal marker reporter
Summary of the method: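 HepG2 cells transiently transfected with multiple GAL4-UAS reporter transcription units, dosed for 24 hours; reporter mRNA quantified by RT-PCR, 6-FAM primer extension, HpaI digestion and capillary electrophoresis. Gain-of-signal fitted versus DMSO baseline; internal background-control marker.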

[9] = biological target: Transcriptional activator Myb (Homo sapiens) (UniProt P10242); assay: ATG_Myb_CIS: Attagene CIS-FACTORIAL HepG2 Assay for human Myeloblastosis (Myb) Proto-Oncogene Transcription Factor (AID 2282986); settings: HepG2 Attagene CIS-FACTORIAL Myb reporter transcription; actives raise or lower the signal
Summary of the method: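 In this HepG2 transient-transfection format, cis-regulated reporter mRNA is quantified 24 h post-dosing by RT-PCR with capillary electrophoresis, fitted bidirectionally to DMSO baseline.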

[10] = biological target: Nuclear respiratory factor 1 (Homo sapiens) (UniProt Q16656); assay: ATG_NRF1_CIS: Attagene CIS-FACTORIAL HepG2 Assay for human Nuclear Respiratory Factor 1 (NRF1) Orphan Gene (AID 2282987); settings: HepG2 NRF1 cis-element reporter, Attagene multiplex; actives raise or lower the signal
Summary of the method: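 Using DMSO as baseline, gain- or loss-of-signal was fitted for reporter mRNA levels in HepG2 cells transiently transfected with cis-regulated reporter units. Samples were taken 24 h after dosing and read by RT-PCR with capillary electrophoresis.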

[11] = ATG_M_19_TRANS: Attagene TRANS-FACTORIAL HepG2 Assay for M19 Transcription Factor (Internal Marker) (AID 2282974; active means hit-call score of the fitted dose curve at least 0.9, where 1 is the maximum); settings: HepG2 Attagene TRANS-FACTORIAL M19 internal marker reporter
Summary of the method: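 Using RT-PCR and capillary electrophoresis, reporter mRNA from transiently transfected human HepG2 cells was quantified following 24 h exposure; activity was fitted in the positive direction against DMSO.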

[12] = ATG_GAL4_TRANS: Attagene TRANS-FACTORIAL HepG2 Assay for GAL4 (Internal Marker) (AID 2282976; active means hit-call score of the fitted dose curve at least 0.9, where 1 is the maximum); settings: HepG2 Attagene TRANS GAL4 internal marker reporter
Summary of the method: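 First, HepG2 cells were transfected with reporter units under GAL4-UAS control. Next, they were treated with chemical for 24 h. Finally, RNA was reverse-transcribed, PCR-amplified, FAM-labelled and resolved by capillary electrophoresis, with induction scored against DMSO.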

[13] = biological target: Bile acid receptor (Homo sapiens) (UniProt Q96RI1); assay: ATG_FXR_TRANS: Attagene TRANS-FACTORIAL HepG2 Assay for Farnesoid X Receptor (FXR) (AID 2282979; active means hit-call score of the fitted dose curve at least 0.9, where 1 is the maximum;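 further: hits raise reporter mRNA above DMSO so AC50 marks FXR activation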); settings: HepG2 Attagene TRANS FXR-GAL4 reporter transcription
Summary of the method: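 Transient transfection of HepG2 with multiplexed GAL4-UAS reporter units; exogenous FXR-GAL4 chimera. Dose 24 h → TriZol RNA → oligo(dT) RT → PCR, 6-FAM primer extension, HpaI cut → CE. Gain vs DMSO.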

[14] = biological target: Oxysterols receptor LXR-alpha (Homo sapiens) (UniProt Q13133); assay: ATG_LXRa_TRANS: Attagene TRANS-FACTORIAL HepG2 Assay for human Liver X Receptor alpha (LXRa) (AID 2282980; active means hit-call score of the fitted dose curve at least 0.9, where 1 is the maximum); settings: HepG2 Attagene TRANS reporter, LXRa transactivation
Summary of the method: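 Transfect HepG2 with GAL4-UAS multiplex reporter constructs (TRANS format, chimeric receptor-GAL4); treat 24 h; extract RNA, reverse-transcribe, PCR-amplify, FAM-label, HpaI-digest; resolve fragments by capillary electrophoresis. Upward response vs DMSO.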

[15] = biological target: Oxysterols receptor LXR-beta (Homo sapiens) (UniProt P55055); assay: ATG_LXRb_TRANS: Attagene TRANS-FACTORIAL HepG2 Assay for human Liver X Receptor beta (LXRb) (AID 2282981; active means hit-call score of the fitted dose curve at least 0.9, where 1 is the maximum); settings: HepG2 Attagene TRANS GAL4-LXRb reporter, mRNA
Summary of the method: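 HepG2 cells transiently transfected with multiple reporter transcription units carrying chimeric NR-Gal4 proteins acting on GAL4-UAS reporters; compound exposure 24 h. Reporter mRNA quantified by RT-PCR, 6-FAM labelling, HpaI digestion and capillary electrophoresis; gain of signal versus DMSO.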

[16] = biological target: Hepatocyte nuclear factor 4-alpha (Homo sapiens) (UniProt P41235); assay: ATG_HNF4a_TRANS: Attagene TRANS-FACTORIAL HepG2 Assay for human Hepatocyte Nuclear Factor 4 alpha (HNF4a) (AID 2282982; active means hit-call score of the fitted dose curve at least 0.9, where 1 is the maximum); settings: HepG2 HNF4a transactivation reporter, mRNA readout
Summary of the method: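 HepG2 cells transiently transfected with multiplexed GAL4-UAS reporter units responsive to chimeric NR-GAL4 proteins; compound exposure 24 h. Reporter mRNA quantified by RT-PCR, 6-FAM labelling, HpaI digestion and capillary electrophoresis; gain of signal versus DMSO baseline.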

[17] = biological target: Estrogen receptor (Homo sapiens) (UniProt P03372); assay: ATG_ERa_TRANS: Attagene TRANS-FACTORIAL HepG2 Assay for human Estrogen Receptor alpha (ERa) (AID 2282970; active means hit-call score of the fitted dose curve at least 0.9, where 1 is the maximum); settings: HepG2 Attagene TRANS ERa GAL4 reporter, mRNA
Summary of the method: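 Human liver HepG2, transient transfection of multiple GAL4-UAS reporter units; TRANS format (exogenous NR-Gal4 chimera). 24 h dosing. Readout: reporter mRNA, RT-PCR, 6-FAM primer extension, HpaI digest, capillary electrophoresis. Positive direction vs DMSO.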

Measured: AC50

Chain of Bile acid receptor (Homo sapiens) (Q96RI1 whole entry, looked up, the tested form may be a part): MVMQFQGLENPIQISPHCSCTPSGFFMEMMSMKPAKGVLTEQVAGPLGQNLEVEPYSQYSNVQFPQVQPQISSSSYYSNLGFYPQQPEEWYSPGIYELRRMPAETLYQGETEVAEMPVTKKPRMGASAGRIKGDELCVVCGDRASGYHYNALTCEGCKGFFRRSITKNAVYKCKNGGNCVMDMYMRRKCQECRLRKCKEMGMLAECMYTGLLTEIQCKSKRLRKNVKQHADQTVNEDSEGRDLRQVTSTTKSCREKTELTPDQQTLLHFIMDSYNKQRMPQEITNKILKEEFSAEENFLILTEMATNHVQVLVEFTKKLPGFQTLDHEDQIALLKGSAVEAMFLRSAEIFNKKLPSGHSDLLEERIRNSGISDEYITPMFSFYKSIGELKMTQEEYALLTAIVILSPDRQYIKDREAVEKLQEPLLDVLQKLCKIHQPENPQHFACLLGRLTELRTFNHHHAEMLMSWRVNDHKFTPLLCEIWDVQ
Chain of Nuclear respiratory factor 1 (Homo sapiens) (Q16656 whole entry, looked up): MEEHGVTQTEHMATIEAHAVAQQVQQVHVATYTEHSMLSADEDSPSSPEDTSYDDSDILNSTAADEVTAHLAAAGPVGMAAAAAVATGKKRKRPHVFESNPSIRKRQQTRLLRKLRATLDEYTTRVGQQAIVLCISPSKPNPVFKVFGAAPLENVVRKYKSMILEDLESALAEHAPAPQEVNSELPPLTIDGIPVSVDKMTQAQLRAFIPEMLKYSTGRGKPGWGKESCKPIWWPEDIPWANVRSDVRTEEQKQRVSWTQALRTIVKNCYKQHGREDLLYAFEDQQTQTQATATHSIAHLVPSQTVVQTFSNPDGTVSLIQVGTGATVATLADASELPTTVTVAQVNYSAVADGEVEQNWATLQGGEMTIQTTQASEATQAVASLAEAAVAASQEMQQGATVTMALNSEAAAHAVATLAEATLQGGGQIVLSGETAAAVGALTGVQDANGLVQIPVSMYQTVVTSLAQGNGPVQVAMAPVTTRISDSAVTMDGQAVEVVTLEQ
Chain of Oxysterols receptor LXR-beta (Homo sapiens) (P55055 whole entry, looked up, the tested form may be a part): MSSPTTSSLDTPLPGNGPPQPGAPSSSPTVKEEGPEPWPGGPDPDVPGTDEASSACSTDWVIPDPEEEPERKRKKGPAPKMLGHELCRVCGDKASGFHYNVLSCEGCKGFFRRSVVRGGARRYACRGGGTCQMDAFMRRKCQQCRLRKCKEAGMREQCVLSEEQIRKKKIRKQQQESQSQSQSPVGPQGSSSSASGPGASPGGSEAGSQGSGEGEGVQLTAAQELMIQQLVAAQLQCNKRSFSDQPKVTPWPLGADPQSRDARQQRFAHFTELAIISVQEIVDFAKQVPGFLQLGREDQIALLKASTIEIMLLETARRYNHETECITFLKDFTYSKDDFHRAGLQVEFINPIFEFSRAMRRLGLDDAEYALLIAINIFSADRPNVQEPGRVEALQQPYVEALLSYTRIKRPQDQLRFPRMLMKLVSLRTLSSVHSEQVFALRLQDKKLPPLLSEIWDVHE
Chain of Nuclear receptor subfamily 1 group I member 3 (Homo sapiens) (Q14994 whole entry, looked up, the tested form may be a part): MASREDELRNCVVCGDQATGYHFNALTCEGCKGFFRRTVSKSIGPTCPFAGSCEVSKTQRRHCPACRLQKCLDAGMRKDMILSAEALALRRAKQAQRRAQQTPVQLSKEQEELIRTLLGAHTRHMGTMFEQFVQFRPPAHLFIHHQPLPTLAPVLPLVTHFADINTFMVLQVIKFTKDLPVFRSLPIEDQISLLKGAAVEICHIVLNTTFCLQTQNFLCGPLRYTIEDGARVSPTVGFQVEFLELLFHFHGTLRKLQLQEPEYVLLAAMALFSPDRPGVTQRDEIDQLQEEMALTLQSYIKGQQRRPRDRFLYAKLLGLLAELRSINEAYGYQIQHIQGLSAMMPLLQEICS
Chain of X-box-binding protein 1 (Homo sapiens) (P17861 whole entry, looked up): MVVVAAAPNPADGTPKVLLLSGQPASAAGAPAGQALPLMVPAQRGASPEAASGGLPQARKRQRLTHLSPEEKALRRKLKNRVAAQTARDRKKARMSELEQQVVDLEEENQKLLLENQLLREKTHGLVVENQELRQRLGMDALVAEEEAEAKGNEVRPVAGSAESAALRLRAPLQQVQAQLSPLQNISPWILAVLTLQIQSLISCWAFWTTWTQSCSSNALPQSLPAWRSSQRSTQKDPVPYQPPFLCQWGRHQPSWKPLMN
Chain of Transcriptional activator Myb (Homo sapiens) (P10242 whole entry, looked up): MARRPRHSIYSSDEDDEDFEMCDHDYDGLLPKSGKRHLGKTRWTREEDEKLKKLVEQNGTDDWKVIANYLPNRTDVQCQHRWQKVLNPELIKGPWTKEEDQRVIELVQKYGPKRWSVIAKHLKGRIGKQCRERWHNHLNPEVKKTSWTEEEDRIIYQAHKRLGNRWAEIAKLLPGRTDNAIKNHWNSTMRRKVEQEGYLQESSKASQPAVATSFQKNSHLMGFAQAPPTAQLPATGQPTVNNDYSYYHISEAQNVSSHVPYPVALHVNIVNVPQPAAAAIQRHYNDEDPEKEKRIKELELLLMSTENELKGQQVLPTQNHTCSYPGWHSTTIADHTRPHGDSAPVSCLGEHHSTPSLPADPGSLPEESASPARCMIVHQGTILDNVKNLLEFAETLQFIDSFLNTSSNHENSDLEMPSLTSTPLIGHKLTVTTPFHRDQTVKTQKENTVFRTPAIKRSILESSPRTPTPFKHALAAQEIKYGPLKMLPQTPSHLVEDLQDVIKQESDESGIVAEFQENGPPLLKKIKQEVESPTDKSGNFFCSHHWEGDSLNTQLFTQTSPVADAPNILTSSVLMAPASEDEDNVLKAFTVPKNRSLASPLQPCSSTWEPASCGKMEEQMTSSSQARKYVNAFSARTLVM
Chain of Estrogen receptor (Homo sapiens) (P03372 whole entry, looked up, the tested form may be a part): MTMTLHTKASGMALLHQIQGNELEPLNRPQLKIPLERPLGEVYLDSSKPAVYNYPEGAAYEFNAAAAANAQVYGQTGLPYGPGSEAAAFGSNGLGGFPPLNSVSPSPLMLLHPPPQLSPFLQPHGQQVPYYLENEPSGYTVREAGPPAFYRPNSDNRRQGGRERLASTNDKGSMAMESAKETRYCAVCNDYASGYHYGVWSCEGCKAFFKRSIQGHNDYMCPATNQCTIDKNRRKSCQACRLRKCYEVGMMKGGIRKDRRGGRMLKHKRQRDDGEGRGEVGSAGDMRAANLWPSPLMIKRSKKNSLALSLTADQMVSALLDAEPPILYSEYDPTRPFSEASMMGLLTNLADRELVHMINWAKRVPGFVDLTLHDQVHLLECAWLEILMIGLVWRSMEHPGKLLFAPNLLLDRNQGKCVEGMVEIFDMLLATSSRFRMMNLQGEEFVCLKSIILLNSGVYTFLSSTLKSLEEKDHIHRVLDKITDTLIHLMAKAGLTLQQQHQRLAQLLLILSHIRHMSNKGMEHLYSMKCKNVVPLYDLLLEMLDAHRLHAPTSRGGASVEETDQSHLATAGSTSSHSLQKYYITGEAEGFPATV
Chain of Oxysterols receptor LXR-alpha (Homo sapiens) (Q13133 whole entry, looked up, the tested form may be a part): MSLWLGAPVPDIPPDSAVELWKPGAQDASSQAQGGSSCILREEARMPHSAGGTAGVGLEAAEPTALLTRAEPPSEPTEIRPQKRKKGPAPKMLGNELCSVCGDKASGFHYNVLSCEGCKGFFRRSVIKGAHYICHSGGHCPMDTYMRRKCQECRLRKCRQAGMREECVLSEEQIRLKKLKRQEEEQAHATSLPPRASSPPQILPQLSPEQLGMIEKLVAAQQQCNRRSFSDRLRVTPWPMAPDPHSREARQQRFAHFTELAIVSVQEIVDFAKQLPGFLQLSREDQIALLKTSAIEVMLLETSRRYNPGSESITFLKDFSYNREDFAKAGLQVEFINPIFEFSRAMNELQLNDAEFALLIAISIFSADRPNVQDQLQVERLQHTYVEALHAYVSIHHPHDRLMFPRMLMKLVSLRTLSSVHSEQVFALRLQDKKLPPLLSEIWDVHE
Chain of Hepatocyte nuclear factor 4-alpha (Homo sapiens) (P41235 whole entry, looked up, the tested form may be a part): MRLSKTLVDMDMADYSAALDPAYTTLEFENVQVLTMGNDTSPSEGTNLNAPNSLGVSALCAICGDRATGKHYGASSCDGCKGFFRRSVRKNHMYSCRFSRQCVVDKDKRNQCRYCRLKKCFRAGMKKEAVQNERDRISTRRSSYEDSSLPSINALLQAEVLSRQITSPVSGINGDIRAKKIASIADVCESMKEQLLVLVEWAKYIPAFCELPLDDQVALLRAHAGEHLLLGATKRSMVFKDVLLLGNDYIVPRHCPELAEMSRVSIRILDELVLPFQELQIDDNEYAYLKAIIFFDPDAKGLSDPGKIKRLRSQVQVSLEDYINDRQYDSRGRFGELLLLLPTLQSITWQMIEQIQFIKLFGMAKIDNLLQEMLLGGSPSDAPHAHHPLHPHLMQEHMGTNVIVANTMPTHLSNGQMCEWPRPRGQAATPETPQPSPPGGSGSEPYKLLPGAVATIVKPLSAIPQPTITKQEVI
Chain of Estrogen-related receptor gamma (Homo sapiens) (P62508 whole entry, looked up, the tested form may be a part): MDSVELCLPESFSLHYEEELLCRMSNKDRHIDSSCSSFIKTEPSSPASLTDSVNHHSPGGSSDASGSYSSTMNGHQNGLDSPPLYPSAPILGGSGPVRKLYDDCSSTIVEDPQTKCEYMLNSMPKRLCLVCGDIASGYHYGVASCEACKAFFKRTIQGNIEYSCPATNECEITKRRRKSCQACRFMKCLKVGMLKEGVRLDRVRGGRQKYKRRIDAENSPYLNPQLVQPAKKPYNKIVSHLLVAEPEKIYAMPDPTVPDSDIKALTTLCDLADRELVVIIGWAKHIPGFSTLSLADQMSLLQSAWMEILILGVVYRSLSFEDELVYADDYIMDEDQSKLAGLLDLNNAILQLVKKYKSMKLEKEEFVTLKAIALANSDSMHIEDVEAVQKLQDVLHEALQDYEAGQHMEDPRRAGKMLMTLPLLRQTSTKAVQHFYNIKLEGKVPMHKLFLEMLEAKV

CC(C)(C)c1ccccc1
not listed: [11] | [12] | [13] | [14] | [15] | [16] | [17]
inactive: all other assays above

CCN(CC)CCOc1ccc(C(=C(Cl)c2ccccc2)c2ccccc2)cc1
active: [1] 13.1 µM | [2] 3.11 µM | [3] 3.11 µM and 6.33 µM and 1.3 µM | [5] 11.2 µM | [13] 14.8 µM | [9] 14.5 µM | [10] 14.7 µM
inactive: [1] | [2] | [3] | [5] | [11] | [12] | [13] | [14] | [15] | [16] | [7] | [8] | [9] | [10]

CCCCc1nc2cccnc2n1Cc1ccc(-c2ccccc2-c2nnn[nH]2)cc1
not listed: [6] | [7] | [12] | [16]
inactive: all other assays above

COc1ccc(OC(F)(F)F)cc1CN[C@H]1CCCN[C@H]1c1ccccc1
active: [3] 4.99 µM
not listed: [6] | [12] | [13] | [14]
inactive: all other assays above
